From PubChem BioAssay AID1851 (National Center for Advancing Translational Sciences (NCATS), 2009)
“And” between values parts separate entries of the source, which are not always exact repeats. Equal entries are not always repeated. Hit rate of the full screen: of about 16,000 compounds, about 2,600 (16%) were called active. Another 20% or so got no clear call; they are omitted. Calls come from the whole dose curve; as a rule, active = well fitted curve in the direction sought with a large enough effect; inconclusive = small, poorly fitted or top-dose-only effect, or effect the other way; inactive = no such curve, though single readings can be large or run the other way. Only a sample is shown. Where a structure was tested more than once in an assay, its records may differ in their call.

Each compound was assayed against Cytochrome P450 2D6 (Homo sapiens) (UniProt P10635) (assay: Cytochrome panel assay with activity outcomes). Settings: recombinant CYP, pro-luciferin dealkylation, luminescence, p450-cyp2d6; series mostly up to 57.1 µM; activity, negative = inhibition: at the top concentration.
% is set by controls: 0 for no effect and ±100 for the full control effect.

Cytochrome P450 2D6 (Homo sapiens), sequence (P10635 whole entry, looked up): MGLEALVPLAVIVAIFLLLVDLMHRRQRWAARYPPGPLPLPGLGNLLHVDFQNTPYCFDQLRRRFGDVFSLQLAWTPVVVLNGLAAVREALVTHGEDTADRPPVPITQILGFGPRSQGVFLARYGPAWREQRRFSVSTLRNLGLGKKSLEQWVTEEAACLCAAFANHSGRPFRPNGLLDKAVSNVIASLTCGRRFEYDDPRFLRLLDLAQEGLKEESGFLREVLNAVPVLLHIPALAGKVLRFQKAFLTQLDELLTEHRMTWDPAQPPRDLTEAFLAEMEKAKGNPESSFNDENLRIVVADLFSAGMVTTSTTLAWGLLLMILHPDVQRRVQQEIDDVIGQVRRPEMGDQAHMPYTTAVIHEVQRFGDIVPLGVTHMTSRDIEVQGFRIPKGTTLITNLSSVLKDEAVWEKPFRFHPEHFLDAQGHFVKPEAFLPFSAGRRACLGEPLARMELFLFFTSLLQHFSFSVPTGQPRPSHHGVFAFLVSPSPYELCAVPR

Row | Compound | activity, negative = inhibition | AC50
1 | Cc1cccc(C(=O)NCN2CCN(c3ccccc3C#N)CC2)c1 | -0.838% (inactive) | –
2 | O=c1nc(N2CCOCC2)ccn1-c1nc(-c2ccccc2)oc1-c1ccccc1 | -8.85% (inactive) | –
3 | C=CCn1c(SCC(=O)Nc2c(C)n(C)n(-c3ccccc3)c2=O)nc2sc(C)c(-c3ccccc3)c2c1=O | -3.94% (inactive) | –
4 | Cc1cc(=O)oc(C)c1C(=O)NCc1ccccc1 | -2.69% (inactive) | –
5 | COC(=O)c1cnn(C(=O)c2ccccc2Br)c1N | -7.26% (inactive) | –
6 | CC1CCN(C(=O)C2CCN(S(=O)(=O)c3cccc4nonc34)CC2)CC1 | -14.6% (inactive) | –
7 | C=C(C)C(=O)N1CC2(CC(c3cccc(NC(=O)c4ccccc4)c3)=NO2)C[C@@H]1C(N)=O (stereo partly drawn) | -3.06% (inactive) | –
8 | O=C(O)C[C@H](Cc1ccccc1Cl)C(=O)O | -0.233% [at 11.4 µM] (inactive) | –
9 | CCCCCCCC/C=C\CCCCCCCC(=O)NCCc1ccc(O)c(O)c1 | – | inactive
10 | N#Cc1c(-c2ccccc2)nc2n(c1=O)CCS2 | 0.549% (inactive) | –
11 | CCN(CC)c1nc(Nc2ccccc2)nc(Oc2ccc(C(=O)OC)cc2)n1 | -6.17% (inactive) | –
12 | COc1ccc(Nc2nnc(-c3ccc(N4CCOCC4)c([N+](=O)[O-])c3)c3ccccc23)cc1 | -21.6% (inactive) | –
13 | O=C(CC(=O)N/N=C\c1c(Cl)cccc1Cl)NCc1ccccc1 | -29.6% (inactive) | –
14 | COc1ccc(N2CCN(c3nc(Nc4ccc(F)cc4)nc(OC)n3)CC2)cc1 | 0.148% (inactive) | –
15 | COC(=O)[C@@]1(Cc2ccc(F)cc2)[C@H]2c3cc(C(=O)N4CCCC4)n(CCCNc4ncc(C(F)(F)F)cc4Cl)c3C[C@H]2CN1C(=O)c1ccccc1 | 3.6% (inactive) | –
16 | O=C(C(Cc1ccccc1)N1C(=O)C2C3CCC(C3)C2C1=O)N1CCCCC1 (stereo not drawn) | -5.07% (inactive) | –
17 | COCC(=O)N1CCC2(CC1)CN(C(=O)Nc1ccc(OC)cc1)C2 | -6.27% (inactive) | –
18 | CCCC(=O)Nc1cccc(Oc2nc(C)cc(C)c2C#N)c1 | -2.28% (inactive) | –
19 | COc1cc2nc(N3CC=[N+](C(=O)c4ccco4)CC3)nc(N)c2cc1OC | -10% (inactive) | –
20 | O=C1Cc2c([nH]c3ccc(Br)cc23)-c2ccccc2N1 | – | 398 nM (active)
21 | O=C(NNC(=O)c1cc2cc3ccccc3nc2s1)c1cccc(C(F)(F)F)c1 | 5.7% (inactive) | –
22 | Cc1c(C)c2c(C)[nH]nc2oc1=O | -6.17% (inactive) | –
23 | CC1(C)CC(=O)C2=C(C1)N(c1ccc(F)cc1)C(N)=C(C#N)C2c1cccs1 (stereo not drawn) | -3.42% (inactive) | –
24 | Cc1ccc(CS(=O)(=O)CCC(=O)NCCCOC(C)C)cc1 | 10.1% (inactive) | –
25 | N#Cc1cc(N)ccc1Sc1ccc(Cl)cc1 | – | 22400 nM (active)

Row | Compound | activity, negative = inhibition | AC50
26 | CC(=O)NCCNc1cc(-c2ccccc2C(F)(F)F)ncn1 | -2.78% (inactive) | –
27 | Cc1ccc2c(c1)N(CCC(=O)NCCN1CCOCC1)C(=O)CO2 | -18.8% (inactive) | –
28 | Oc1ccc(/C=N/NC(=S)NCc2ccco2)cc1 | 2.33% (inactive) | –
29 | CC(=O)Nc1ccc2c(c1)C(=Nc1ccc(C(=O)O)cc1)c1ccccc1-2 | 13% [at 11.4 µM] (inactive) | –
30 | O=C(O)CNCCc1ccccc1 | 3.94% [at 11.4 µM] (inactive) | –
31 | Cc1ccsc1-c1nc(-c2ccccc2)c(-c2ccccc2)[nH]1 | -0.505% (inactive) | –
32 | O=C1CCCC=C1[C@H](CCc1ccccc1)OC(=O)c1ccc(Br)cc1 | -4.24% [at 11.4 µM] (inactive) | –
33 | Cc1ccc(C(=O)Nc2ccc3nccnc3c2)cc1 | -24.5% (inactive) | –
34 | Cc1cc(N2CCOCC2)ncc1[N+](=O)[O-] | – | inactive
35 | CCC(NC(=O)Nc1cc(OC)c(OC)c(OC)c1)(C(F)(F)F)C(F)(F)F | -29.8% (inactive) | –
36 | C/C(=N\N1CCN(C2c3ccccc3-c3ccccc32)CC1)c1cccnc1 | – | 2000 nM (active)
37 | CCOC(=O)C1=C(CSc2nc(-c3ccccc3)ccc2C#N)OC(N)=C(C#N)C1c1ccc(OC)cc1 (stereo not drawn) | -9.31% (inactive) | –
38 | O=C(CCN1CCN(CC(=O)Nc2ccccc2Cl)CC1)Nc1ccccc1F | – | 1260 nM (active)
39 | Cn1c2c(c(=O)n(C)c1=O)CN(CCN1CCNCC1)CN2 | 7.25% (inactive) | –
40 | COc1ccc(-c2csc(NC(=O)CCn3cnc4ccccc4c3=O)n2)cc1OC | -11.6% (inactive) | –
41 | COC(=O)c1ccc(C2C(Oc3ccccc3)C(=O)N2CCc2ccc(OC)c(OC)c2)cc1 (stereo not drawn) | 6.39% (inactive) | –
42 | COc1ccc(NC(C)=O)cc1NC(=O)CN1CCN(C2c3ccccc3-c3ccccc32)CC1 | – | 15800 nM (active)
43 | CCOc1cc(CNCCc2ccc(S(N)(=O)=O)cc2)ccc1OCc1ccc(Cl)cc1 | – | 8910 nM (active)
44 | Cc1ccccc1-n1c(=O)cc(N2CC(C)OC(C)C2)[nH]c1=O (stereo not drawn) | -2.9% (inactive) | –
45 | O=C(NNC(=O)c1ccccc1-n1cccc1)c1ccccc1 | -24.4% (inactive) | –
46 | COC(=O)[C@@H]1CC[C@H](C)[C@@H](c2ccc(C)cc2)N1C(=O)c1ccc(/C=N\O[C@@H](C)CN2CCCCc3nc(C)c(C)cc32)cc1 | -20.9% [at 11.4 µM] (inactive) | –
47 | CCC(=O)n1nc(-c2ccc(OC)cc2)nc1N | -3.17% (inactive) | –
48 | Nc1nc(N)c2[nH]cnc2n1 (tested in a mixture with another compound) | -4.07% [at 11.4 µM] (inactive) | –
49 | CCOc1ccc(CCNC(=O)C2CCN(S(=O)(=O)CC)CC2)cc1OCC | -2.78% (inactive) | –
50 | CC(=O)[C@@]1(O)Cc2c(O)c3c(c(O)c2[C@H](O[C@H]2C[C@H](N)[C@H](O)[C@H](C)O2)C1)C(=O)c1ccccc1C3=O | 0.0095% (inactive) | –

Row | Compound | activity, negative = inhibition | AC50
51 | Cc1ccc(S(=O)(=O)NCc2cccc([N+](=O)[O-])c2)cc1 | 1.17% [at 11.4 µM] (inactive) | –
52 | COC(=O)c1ccc(/C=N\NC(=O)c2ccc(C)cc2Cl)cc1 | 7.06% (inactive) | –
53 | O=C(CN(C(=O)CSc1nc2ccccc2o1)c1cccc(F)c1)NC1CCCCC1 | – | 12600 nM (active)
54 | CCCc1nnc(SCC(=O)N2C(C)CCCC2C)n1CCCOC (stereo not drawn) | 0.151% (inactive) | –
55 | O=c1[nH]ncc2c3ccccc3n(Cc3ccccc3)c12 | – | inactive
56 | CCOC(=O)c1[nH]c2ccc(Cl)cc2c1-c1ccccc1 | 7.26% (inactive) | –
57 | Cc1cc(Br)ccc1NCc1ccccn1 | – | 15800 nM (active)
58 | COc1ccc(-n2c(=O)c(-c3cccs3)nc3cncnc32)cc1 | 0.751% (inactive) | –
59 | Cc1c(Cl)cccc1NC(=O)CC1NCCNC1=O (stereo not drawn) | -1.15% (inactive) | –
60 | CCN(CC)C(=O)C1CCCN(c2ccc([N+](=O)[O-])cc2/C=N/NC(=O)c2ccc([N+](=O)[O-])cc2)C1 (stereo not drawn) | -13.6% (inactive) | –
61 | NC(N)=N[C@@H]1C(O)[C@H](N=C(N)N)[C@@H](O)C(O)[C@H]1O (stereo partly drawn) | 4.19% [at 11.4 µM] (inactive) | –
62 | COc1ccc(-n2c(=O)c(-c3cccc(C#N)c3)nc3cnc(N4CCNCC4)nc32)cc1 | -4.03% (inactive) | –
63 | CC(Oc1ccccc1)C(=O)Nc1nc2c(s1)C(=O)CC(C)(C)C2 (stereo not drawn) | -26.1% (inactive) | –
64 | CCCCCCCCCCCCCCC/C=C\[C@H](O)[C@@H](NC(=O)CCCCCCCCCCCCC)OC (tested in a mixture with another compound) | 2.02% (inactive) | –
65 | COc1ccc(-n2c(-c3cnccn3)n[nH]c2=S)cc1 | -9.31% (inactive) | –
66 | CC(C)CN(C)c1nc(N)c(C(=O)N=C(N)N)nc1Cl | – | 39800 nM (active)
67 | O=C(NCc1ccccc1Cl)C1CCN(S(=O)(=O)N2CCC3(CC2)OCCO3)CC1 | -3.92% (inactive) | –
68 | CCCc1nnc(SCC(=O)N2CCCC(C)C2)n1CC1CCCO1 (stereo not drawn) | – | inactive
69 | O=C(NNC(=O)c1ccccc1O)c1ccc(Cl)cc1 | – | 2820 nM (active)
70 | O=C(Cc1cccs1)N/N=C/C(Br)=C/c1ccccc1 | -28.8% (inactive) | –
71 | COc1cccc(CNCc2ccc(SC)cc2)c1OC | – | 3160 nM (active)
72 | CC(C)(C)N1C(=O)[C@@H]2[C@H]3C(=CC[C@H]2C1=O)C(=O)[C@H]1O[C@H]1[C@H]3O | 11.6% [at 11.4 µM] (inactive) | –
73 | O=C(O)c1c[nH]c2c(ccc3[nH]cc(C(=O)O)c(=O)c32)c1=O | -3.58% [at 11.4 µM] (inactive) | –
74 | Nc1cc2c(nc3c4ccccc4c(N)cc3[n+]2-c2cccc3ccccc23)c2ccccc12 (tested in a mixture with another compound) | – | 1580 nM (active)
75 | CC(C)CC(=O)Nc1sc2c(c1C#N)CC(C)(C)NC2(C)C | – | 7940 nM (active)

Row | Compound | activity, negative = inhibition | AC50
76 | Cc1cnc(CNc2ncncc2-c2ccccc2C#N)cn1 | -2.44% (inactive) | –
77 | COc1ccc(-c2ccc(=O)n(CC(=O)Nc3nnc(C(C)C)s3)n2)cc1OC | 4.75% (inactive) | –
78 | Cn1c(=O)c(-c2cc(F)cc(F)c2)nc2cncnc21 | 0.609% (inactive) | –
79 | COC(=O)CC[C@@H](C)[C@H]1CC[C@H]2[C@H]3CC[C@H]4C[C@@H]5CC[C@@]4(C)C3(O5)[C@@H](Br)[C@@H](Br)[C@@]12C | -11.7% [at 11.4 µM] (inactive) | –
80 | N#CC(c1ccc(Cl)cc1)(c1ncc(C(F)(F)F)cc1Cl)N1CCOCC1 (stereo not drawn) | 5.48% (inactive) | –
81 | CCC(=O)NC(=S)N1CCN(c2ccc([N+](=O)[O-])cc2Cl)CC1 | -14.4% (inactive) | –
82 | COC(=O)CSc1cc(C(F)(F)F)nc(-c2ccccn2)n1 | 6.24% (inactive) | –
83 | O=C(O)c1ccc(NS(=O)(=O)Cc2ccccc2)cc1 | 0.0348% [at 11.4 µM] (inactive) | –
84 | Oc1ccc([C@@H]2CNCCc3c2cc(O)c(O)c3Cl)cc1 | – | inactive and 3.16 µM (active)
85 | O=C(CSc1nc2ccccc2c(=O)n1NC(=O)c1ccccc1)c1ccc(Cl)cc1 | 1.17% (inactive) | –
86 | O=C(NNc1nc2ccccc2s1)C1CC1 | -14.5% (inactive) | –
87 | O=C1C2=C(Nc3cc([N+](=O)[O-])ccc3N2)O[C@@H]1c1ccc([C@H]2OC3=C(Nc4ccc([N+](=O)[O-])cc4N3)C2=O)cc1 | -7.54% [at 11.4 µM] (inactive) | –
88 | CCCn1c(N)[n+](CC(=O)c2ccco2)c2ccccc21 | – | 708 nM (active)
89 | COc1ccc2c(c1[N+](=O)[O-])CCC/C2=N/OC(=O)c1cccc2ccccc12 | -1.88% (inactive) | –
90 | CC1CCCN(CC(O)COCC2COc3ccccc3O2)C1 (stereo not drawn) | – | 2510 nM (active)
91 | c1cncc(-c2nc(N3CCNCC3)c3ccccc3n2)c1 | – | 7940 nM (active)
92 | COc1cccc(Nc2ncc3nc(CCc4ccccc4)c(=O)n(CCC#N)c3n2)c1 | -3.89% (inactive) | –
93 | Cn1c(CNC(=O)Nc2ccccc2)nnc1SCc1ccccc1 | -8.99% (inactive) | –
94 | COc1ccccc1NC(=O)CN1CCN(C2c3ccccc3-c3ccccc32)CC1 | – | 25.1 nM (active)
95 | Cc1ccc(C)c(S(=O)(=O)NC(CC(C)C)C(=O)O)c1 (stereo not drawn) | – | inactive
96 | COc1ccccc1CCn1c(=O)c(-c2ccc(F)cc2)nc2cncnc21 | 12.9% (inactive) | –
97 | COc1ccc(Oc2c(C=O)c3ccccc3n2C)cc1 | 2.31% (inactive) | –
98 | Cc1ccn2cc(CSc3ccccc3N)nc2c1 | – | 1260 nM (active)
